# Data taken from PubChem BioAssay AID1159580 (chemical genetic matrix, 2015).
# Several values for one entry are separate records, joined by “and”; a condition that tells them apart may be missing. Equal entries are not always repeated. Out of some 5,500 compounds screened, about 2,000 (36%) were called active. Roughly 18% stayed inconclusive and do not appear here. Rule as the data show it: active = normalized growth mostly below about 0.91 (no sharp cut-off); inconclusive = no clear call, values can overlap the other calls; inactive = mostly above about 0.92. The list shows a part of the results. Where a structure was tested more than once in an assay, its records may differ in their call.
# Assay: chemical genetic growth profiling, strain panel (AID 1159580);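 also: tested at 20 µM; growth read once vehicle control cultures reached saturation at 30 °C; 1 = growth at the plate median or of vehicle wells; lower values mean less growth of the strain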
# Details: growth OD
smiles,measurement,setting,value
CC[N+](C)(C)c1cccc(O)c1,normalized growth,"S. cerevisiae deletion strains, locus YJR075W, strain HOC1, stronger effect = lower value",0.985 (inactive) and 1.04 (inactive)
same,normalized growth,"S. cerevisiae deletion strains, locus YKL009W, strain mrt4, stronger effect = lower value",1 (inactive)
same,normalized growth,"S. cerevisiae deletion strains, locus YKL068W, stronger effect = lower value",0.985 (inactive)
same,normalized growth,"S. cerevisiae deletion strains, locus YKL085W, strain MDH1 (second series), stronger effect = lower value",1 (inactive)
same,normalized growth,"S. cerevisiae deletion strains, locus YKL085W, strain MDH1, stronger effect = lower value",1 (inactive)
same,normalized growth,"S. cerevisiae deletion strains, locus YKL160W, strain elf1, stronger effect = lower value",1.06 (inactive)
same,normalized growth,"S. cerevisiae deletion strains, locus YKL190W, strain CNB1, stronger effect = lower value",1.01 (inactive)
same,normalized growth,"S. cerevisiae deletion strains, locus YKR001C, strain vps1, stronger effect = lower value",0.97 (inactive)
same,normalized growth,"S. cerevisiae deletion strains, locus YKR026C, strain gcn3, stronger effect = lower value",1 (inactive)
same,normalized growth,"S. cerevisiae deletion strains, locus YKR091W, strain srl3, stronger effect = lower value",1.01 (inactive)
same,normalized growth,"S. cerevisiae deletion strains, locus YLL001W, strain dnm1, stronger effect = lower value",1.06 (inactive)
same,normalized growth,"S. cerevisiae deletion strains, locus YLL026W, stronger effect = lower value",1 (inactive)
same,normalized growth,"S. cerevisiae deletion strains, locus YLL041C, strain sdh2, stronger effect = lower value",1.01 (inactive)
same,normalized growth,"S. cerevisiae deletion strains, locus YLR027C, strain aat2, stronger effect = lower value",1.02 (inactive)
same,normalized growth,"S. cerevisiae deletion strains, locus YLR039C, strain RIC1, stronger effect = lower value",0.993 (inactive)
same,normalized growth,"S. cerevisiae deletion strains, locus YLR058C, strain SHM2, stronger effect = lower value",0.982 (inactive)
same,normalized growth,"S. cerevisiae deletion strains, locus YLR102C, strain apc9, stronger effect = lower value",0.977 (inactive)
same,normalized growth,"S. cerevisiae deletion strains, locus YLR113W, strain HOG1, stronger effect = lower value",0.996 (inactive)
same,normalized growth,"S. cerevisiae deletion strains, locus YLR221C, strain rsa3, stronger effect = lower value",1.03 (inactive)
same,normalized growth,"S. cerevisiae deletion strains, locus YLR258W, strain gsy2, stronger effect = lower value",1.01 (inactive)
same,normalized growth,"S. cerevisiae deletion strains, locus YLR262C, strain YPT6 (second series), stronger effect = lower value",1.05 (inactive)
same,normalized growth,"S. cerevisiae deletion strains, locus YLR262C, strain YPT6, stronger effect = lower value",1 (inactive)
same,normalized growth,"S. cerevisiae deletion strains, locus YLR268W, strain sec22, stronger effect = lower value",0.917 (inactive)
same,normalized growth,"S. cerevisiae deletion strains, locus YLR320W, strain mms22, stronger effect = lower value",1.06 (inactive)
same,normalized growth,"S. cerevisiae deletion strains, locus YLR330W, strain CHS5, stronger effect = lower value",0.992 (inactive)
same,normalized growth,"S. cerevisiae deletion strains, locus YLR342W, strain FKS1 (second series), stronger effect = lower value",1.04 (inactive)
same,normalized growth,"S. cerevisiae deletion strains, locus YLR342W, strain FKS1, stronger effect = lower value",1.02 (inactive)
same,normalized growth,"S. cerevisiae deletion strains, locus YLR357W, strain rsc2, stronger effect = lower value",1.01 (inactive)
same,normalized growth,"S. cerevisiae deletion strains, locus YLR370C, strain arc18, stronger effect = lower value",1.01 (inactive)
same,normalized growth,"S. cerevisiae deletion strains, locus YLR371W, strain rom2, stronger effect = lower value",0.969 (inactive)
same,normalized growth,"S. cerevisiae deletion strains, locus YLR384C, strain iki3, stronger effect = lower value",0.996 (inactive)
same,normalized growth,"S. cerevisiae deletion strains, locus YLR418C, strain cdc73, stronger effect = lower value",0.954 (inactive)
same,normalized growth,"S. cerevisiae deletion strains, locus YML016C, strain PPZ1, stronger effect = lower value",0.992 (inactive)
same,normalized growth,"S. cerevisiae deletion strains, locus YML032C, strain rad52, stronger effect = lower value",0.954 (inactive)
same,normalized growth,"S. cerevisiae deletion strains, locus YML120C, strain ndi1, stronger effect = lower value",1.04 (inactive)
same,normalized growth,"S. cerevisiae deletion strains, locus YML124C, strain tub3, stronger effect = lower value",0.984 (inactive)
same,normalized growth,"S. cerevisiae deletion strains, locus YMR058W, strain fet3, stronger effect = lower value",1.02 (inactive)
same,normalized growth,"S. cerevisiae deletion strains, locus YMR078C, strain ctf18, stronger effect = lower value",0.96 (inactive)
same,normalized growth,"S. cerevisiae deletion strains, locus YMR125W, strain sto1, stronger effect = lower value",1.05 (inactive)
same,normalized growth,"S. cerevisiae deletion strains, locus YMR129W, stronger effect = lower value",1.01 (inactive)
same,normalized growth,"S. cerevisiae deletion strains, locus YMR205C, strain PFK2, stronger effect = lower value",1.04 (inactive)
same,normalized growth,"S. cerevisiae deletion strains, locus YMR223W, strain ubp8, stronger effect = lower value",0.996 (inactive)
same,normalized growth,"S. cerevisiae deletion strains, locus YMR231W, strain pep5, stronger effect = lower value",1 (inactive)
same,normalized growth,"S. cerevisiae deletion strains, locus YMR263W, strain SAP30, stronger effect = lower value",0.993 (inactive)
same,normalized growth,"S. cerevisiae deletion strains, locus YMR307W, strain GAS1, stronger effect = lower value",0.956 (inactive) and 1.04 (inactive)
same,normalized growth,"S. cerevisiae deletion strains, locus YNL067W, strain RPL9B, stronger effect = lower value",0.975 (inactive)
same,normalized growth,"S. cerevisiae deletion strains, locus YNL071W, strain lat1, stronger effect = lower value",1.02 (inactive)
same,normalized growth,"S. cerevisiae deletion strains, locus YNL128W, strain TEP1, stronger effect = lower value",0.991 (inactive)
same,normalized growth,"S. cerevisiae deletion strains, locus YNL153C, strain GIM3, stronger effect = lower value",0.982 (inactive)
same,normalized growth,"S. cerevisiae deletion strains, locus YNL175C, strain NOP13, stronger effect = lower value",0.999 (inactive)
same,normalized growth,"S. cerevisiae deletion strains, locus YNL183C, strain NPR1, stronger effect = lower value",0.95 (inactive)
same,normalized growth,"S. cerevisiae deletion strains, locus YNL197C, strain WHI3, stronger effect = lower value",1 (inactive)
same,normalized growth,"S. cerevisiae deletion strains, locus YNL209W, strain ssb2, stronger effect = lower value",1.01 (inactive)
same,normalized growth,"S. cerevisiae deletion strains, locus YNL224C, strain SQS1, stronger effect = lower value",1.02 (inactive)
same,normalized growth,"S. cerevisiae deletion strains, locus YNL233W, strain BNI4, stronger effect = lower value",0.979 (inactive)
same,normalized growth,"S. cerevisiae deletion strains, locus YNL248C, strain rpa49, stronger effect = lower value",1.07 (inactive)
same,normalized growth,"S. cerevisiae deletion strains, locus YNL250W, strain rad50, stronger effect = lower value",0.982 (inactive)
same,normalized growth,"S. cerevisiae deletion strains, locus YNL271C, strain bni1, stronger effect = lower value",0.977 (inactive)
same,normalized growth,"S. cerevisiae deletion strains, locus YNL298W, strain CLA4, stronger effect = lower value",0.979 (inactive)
same,normalized growth,"S. cerevisiae deletion strains, locus YNL307C, strain MCK1, stronger effect = lower value",0.973 (inactive)
same,normalized growth,"S. cerevisiae deletion strains, locus YNL322C, strain KRE1 (second series), stronger effect = lower value",1.02 (inactive)
same,normalized growth,"S. cerevisiae deletion strains, locus YNL322C, strain KRE1, stronger effect = lower value",0.993 (inactive)
same,normalized growth,"S. cerevisiae deletion strains, locus YNR049C, strain mso1, stronger effect = lower value",1.01 (inactive)
same,normalized growth,"S. cerevisiae deletion strains, locus YNR052C, strain pop2, stronger effect = lower value",0.984 (inactive)
same,normalized growth,"S. cerevisiae deletion strains, locus YOL006C, strain TOP1, stronger effect = lower value",0.948 (inactive)
same,normalized growth,"S. cerevisiae deletion strains, locus YOL012C, strain htz1",0.664 (inactive)
same,normalized growth,"S. cerevisiae deletion strains, locus YOL147C, strain pex11, stronger effect = lower value",0.982 (inactive)
same,normalized growth,"S. cerevisiae deletion strains, locus YOR001W, strain rrp6, stronger effect = lower value",0.951 (inactive)
same,normalized growth,"S. cerevisiae deletion strains, locus YOR061W, strain CKA2, stronger effect = lower value",0.989 (inactive)
same,normalized growth,"S. cerevisiae deletion strains, locus YOR069W, strain VPS5, stronger effect = lower value",0.986 (inactive)
same,normalized growth,"S. cerevisiae deletion strains, locus YOR070C, strain gyp1, stronger effect = lower value",1 (inactive)
same,normalized growth,"S. cerevisiae deletion strains, locus YOR080W, strain dia2, stronger effect = lower value",1 (inactive)
same,normalized growth,"S. cerevisiae deletion strains, locus YOR083W, strain WHI5 (second series), stronger effect = lower value",0.991 (inactive)
same,normalized growth,"S. cerevisiae deletion strains, locus YOR083W, strain WHI5, stronger effect = lower value",1.05 (inactive)
same,normalized growth,"S. cerevisiae deletion strains, locus YOR106W, strain vam3, stronger effect = lower value",1.05 (inactive)
same,normalized growth,"S. cerevisiae deletion strains, locus YOR136W, strain idh2, stronger effect = lower value",0.986 (inactive)
same,normalized growth,"S. cerevisiae deletion strains, locus YOR144C, strain elg1, stronger effect = lower value",0.979 (inactive)
same,normalized growth,"S. cerevisiae deletion strains, locus YOR184W, strain ser1, stronger effect = lower value",0.955 (inactive)
same,normalized growth,"S. cerevisiae deletion strains, locus YOR231W, strain MKK1, stronger effect = lower value",0.997 (inactive)
same,normalized growth,"S. cerevisiae deletion strains, locus YOR265W, strain rbl2, stronger effect = lower value",1.01 (inactive)
same,normalized growth,"S. cerevisiae deletion strains, locus YOR270C, strain vph1, stronger effect = lower value",1.07 (inactive)
same,normalized growth,"S. cerevisiae deletion strains, locus YOR290C, strain snf2, stronger effect = lower value",1.04 (inactive)
same,normalized growth,"S. cerevisiae deletion strains, locus YOR316C, strain cot1, stronger effect = lower value",0.975 (inactive)
same,normalized growth,"S. cerevisiae deletion strains, locus YPL051W, strain arl3, stronger effect = lower value",1.04 (inactive)
same,normalized growth,"S. cerevisiae deletion strains, locus YPL055C, strain LGE1, stronger effect = lower value",1.01 (inactive) and 1.17 [resistant] (active)
same,normalized growth,"S. cerevisiae deletion strains, locus YPL078C, strain atp4, stronger effect = lower value",1.06 (inactive)
same,normalized growth,"S. cerevisiae deletion strains, locus YPL106C, strain sse1, stronger effect = lower value",1.02 (inactive)
same,normalized growth,"S. cerevisiae deletion strains, locus YPL240C, strain hsp82, stronger effect = lower value",1.01 (inactive)
same,normalized growth,"S. cerevisiae deletion strains, locus YPL241C, strain CIN2, stronger effect = lower value",1 (inactive) and 1.01 (inactive)
same,normalized growth,"S. cerevisiae deletion strains, locus YPL256C, strain CLN2, stronger effect = lower value",0.981 (inactive)
same,normalized growth,"S. cerevisiae deletion strains, locus YPR119W, strain clb2, stronger effect = lower value",0.992 (inactive)
same,normalized growth,"S. cerevisiae deletion strains, locus YPR141C, strain kar3, stronger effect = lower value",0.96 (inactive)
same,normalized growth,"S. cerevisiae deletion strains, locus YPR163C, strain tif3, stronger effect = lower value",0.97 (inactive)
same,normalized growth,"S. cerevisiae deletion strains, locus YPR167C, strain met16, stronger effect = lower value",0.979 (inactive)
same,normalized growth,"S. cerevisiae deletion strains, strain wtn01, stronger effect = lower value",0.937 (inactive)
same,normalized growth,"S. cerevisiae strains, strain wild type, stronger effect = lower value",0.996 (inactive)
